Screening data deposited in PubChem by National Center for Advancing Translational Sciences (NCATS).
Sampled rows, rich in hits. Any-hit rate of the full collection: about 19%.
HT1080NT lethal – kills 2HG-producing HT-1080-NT fibrosarcoma cells; HT-1080-NT fibrosarcoma viability, CellTiter-Glo ATP luminescence, 48 h; Potency, µM (series often up to 46.1 µM), for inactives: at the top dose activity, negative = less viability, hits mostly cytotoxic; 360,000 tested, 1.6% active;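 also: NT is the 2HG producing partner of a matched IDH1 knockdown line; potency is read from the fitted curve at half-maximal effect; 0% = DMSO-treated cells and -100% = media-only wells without cells; nearly all actives have a fitted effect of over 55% in size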
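A 48-hour cytotoxicity screen used HT-1080-NT cells plated 2 hours before compound delivery. ATP-based CellTiter-Glo luminescence measured viability, normalized to DMSO and no-cell controls.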
IL-1B inflam inh – blocks inflammasome-driven IL-1 beta release; 360,000 tested, 4.7% active; AID 743279; THP-1 LPS/ATP IL-1B secretion, AlphaLISA, 16 h; active compounds read low; activity change, % at 57.5 µM; in the data active = activity change below about -50%; inconclusive = mostly about -30% to -49%
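THP-1 cells pretreated 1 hr with compounds (up to 57.5 uM final), then stimulated with LPS (250 ng/mL final) plus ATP (1.25 mM final); secreted IL-1B measured by AlphaLISA after 16 hr, decreased signal indicating inhibition.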
HT1080 IDH1KD tx – HT-1080 IDH1 knockdown cell toxicity (counter line). HT-1080 IDH1 knockdown viability, ATP luminescence, 48 h. Potency, µM (top dose mostly 46.1 µM), for inactives: at the top dose activity, negative = toxicity, hits mostly cytotoxic. 360,000 tested, 2% active;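 also: potency is read from the fitted curve at half-maximal effect; 0% = DMSO wells and -100% = cell-free medium wells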
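Using the IDH1-knockdown HT-1080 line run in the same batch and compound series as the NT line, viability after 48 h at 37 °C was determined by CellTiter-Glo luminescence and expressed as % activity.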
DT40 TDP1 CPT – DT40-hTDP1 cell growth loss with CPT. chicken DT40 Tdp1-/-;hTDP1 cells + 20 nM CPT, ATP luminescence, 48 h. Potency, µM (doses to about 46.2 µM), without a hit: at the highest dose activity change, negative = growth inhibition, most hits filed as inhibitors. 420,000 tested, 12% active. AID 686979; also: potency is read from the fitted curve at half-maximal effect; nearly all actives have a fitted effect of over 55% in size
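Chicken DT40 Tdp1-/- cells stably complemented with human TDP1 were seeded at 400 cells/well in medium containing 20 nM camptothecin, exposed to pin-transferred compounds, and grown at 37 °C for at least 48 hr. Viability was read as ATP luminescence.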
TDP1 cell noCPT – qHTS for Inhibitors of human tyrosyl-DNA phosphodiesterase 1 (TDP1): qHTS in cells in absence of CPT; DT40 Tdp1-/- hTDP1 cells, no CPT, ATP luminescence, 48 h; Potency, µM (highest dose often 46.2 µM), without a hit: at the highest dose activity change, negative = growth inhibition, usual class: inhibitors; 420,000 tested, 15% active; also: potency is read from the fitted curve at half-maximal effect; nearly all actives have a fitted effect of over 55% in size
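Chicken DT40 Tdp1-/- cells stably complemented with human TDP1 were seeded at 400 cells/well with DMSO in place of 20 nM camptothecin. After compound pinning, cells grew at least 48 hr at 37 °C; viability read by CellTiter-Glo luminescence.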
* marks the source's active call; other numbers are inactive results; i = inactive; ? = inconclusive; · = not tested or not shown; [ ] = remark or other dose. Unless noted, calls follow the shape of the dose curve; as a rule, active = well fitted curve in the direction sought with a large enough effect; inconclusive = small, poorly fitted or top-dose-only effect, or another doubt; inactive = no such curve, though single readings can be large; an effect the other way counts as inactive or inconclusive. Unless noted, % is scaled to controls: 0 for no effect and ±100 for the full control effect.

SMILES	HT1080NT lethal	IL-1B inflam inh	HT1080 IDH1KD tx	DT40 TDP1 CPT	TDP1 cell noCPT
Cc1ccc(C)c(N2CCN(S(=O)(=O)c3cc(C(=O)Nc4cc(Cl)cc(Cl)c4)ccc3F)CC2)c1	·	·	·	12µM*	16µM*
CC(=O)Nc1ccc(-c2ccnc3c2CC(C(=O)NCCc2ccccc2)O3)cc1 (stereo not given)	-15%	53	0%	?	?
Cc1cccc(N=Nc2cnc(N)s2)c1	-2%	-65*	0%	?	?
COc1ccc(-n2cc(-c3ccccc3)c3c(N4CCOCC4)ncnc32)cc1	?	-146*	?	?	18µM*
Cc1c(C(=O)N2CCCC2)oc2c1-c1nn(CC(=O)NC(C)c3ccccc3)cc1CC2 (stereo not given)	·	·	·	?	23µM*
O=C(C1CCCN(c2ncnc3c2nc2n3CCCCC2)C1)N1CCN(c2ccccc2)CC1 (stereo not given)	12%	11	0%	?	2.1µM*
COc1ccc(CCn2c(C)c(C(C)=O)c(C(C)=O)c2C)cc1OC	1%	18	-1%	2%	2%
CCOc1ccc(C2CC(=O)Nc3cc4c(cc32)OCO4)cc1OC (stereo not given)	·	·	·	-23%	?
N#C/C(=C\c1ccccc1O)C(=O)Nc1ccccn1	-9%	18	-18%	4%	-3%
CC(C)C(=O)N1CCN(c2ccc([N+](=O)[O-])c(NC(C)c3ccccc3)c2)CC1 (stereo not given)	?	-64*	-22%	?	16µM*
CCOc1ccc(OCCCCn2ccnc2)cc1	12%	43	6%	-4%	-11%
CCOC(=O)CSC1=NC(=O)/C(=C\c2ccc(OC(C)=O)cc2)S1	?	-62*	?	2.6µM*	2.9µM*
COc1cc2nc(N3CCCCC3)nc(NC3CC3)c2cc1OC	-21%	·	-16%	13µM*	16µM*
CC(C)C(N)c1csc(Nc2ccc(S(C)(=O)=O)cc2)n1 (stereo not given)	8%	-26	3%	7%	0%
CC(C)(CO)C(O)C(=O)NCCCO (stereo not given)	?	23	8%	-10%	3%
CC(C)Cc1nc2cc(NS(=O)(=O)N(C)C)cc(C(=O)N3CCc4sccc4C3)c2n1C	·	·	·	5%	0%
CCC(=O)N(CCC(c1ccccc1)c1ccco1)Cc1cccs1 (stereo not given)	-5%	-7	?	16µM*	21µM*
Cc1ccc2cc(C3CC(c4ccco4)=NN3S(=O)(=O)c3ccccc3)c(Cl)nc2c1 (stereo not given)	-15%	-2	-25%	?	-24%
O=C(NCc1ccco1)c1ccc(COc2ccc(Cl)cc2)cc1	-20%	-4	-14%	-7%	3%
O=C(CSc1nc(-c2cccs2)nc2ccccc12)NC1CCS(=O)(=O)C1 (stereo not given)	-1%	-2	5%	-12%	-9%
COc1ccc(C2CC(c3ccc(C(F)(F)F)cc3)=NN2c2ccc(S(N)(=O)=O)cc2)cc1 (stereo not given)	?	-26	?	18µM*	?
COc1cccc(/C=N/n2c(CO)nc3ccccc32)c1OC	10%	-22	7%	-9%	-30%
CN(C)C(=O)c1cccc(-c2cccc(-c3nc(C(=O)NCc4ccccc4)cc4c3[C@@H](CCO)N(S(=O)C(C)(C)C)C4)c2)c1 (stereo not given in full)	?	-55*	?	18µM*	15µM*
COc1ccccc1/C=N/NC(=S)NCc1ccco1	-4%	7	9%	?	?
O=C(C[n+]1ccc(-c2cc(C(=O)Nc3cccc(C(F)(F)F)c3)c3ccccc3n2)cc1)c1cccc([N+](=O)[O-])c1	-28%	-27	?	?	23µM*
SMILES	HT1080NT lethal	IL-1B inflam inh	HT1080 IDH1KD tx	DT40 TDP1 CPT	TDP1 cell noCPT
COc1ccc(S(=O)(=O)N(Cc2nc(-c3ccc(Cl)cc3)no2)C2CCCCC2)cc1	·	·	·	21µM*	21µM*
Cc1cc(C)c2c(=O)c3c(oc2c1)C(=O)N(CCCOC(C)C)C3c1ccccc1F (stereo not given)	·	·	·	5%	?
CC(C)c1ccc(NC(=O)Nc2cnccn2)cc1	?	14	15µM*	12µM*	7.3µM*
O=S1(=O)C=C(SCc2ccc(Cl)c(Cl)c2)Nc2ccccc21	?	-11	?	23µM*	?
CC1(C)CC(=O)C2=C(C1)OC1=C(C(=O)CC(C)(C)C1)C2c1ccc(O)c([N+](=O)[O-])c1	1%	3	4%	?	-12%
CCN1CCN(c2ccc(S(=O)(=O)N3CCOCC3)cc2NC(=O)c2ccc(Cl)s2)CC1	-2%	-14	4%	-11%	-3%
CCOc1ccc(C(NC(C)=O)c2cc(Cl)c3cccnc3c2O)cc1 (stereo not given)	·	·	·	3.2µM*	4µM*
O=C(NCC1CCOCC1)C1Cc2c(-c3ccccc3Oc3ccccc3)ccnc2O1 (stereo not given)	?	-5	-9%	?	?
CC1=CC(=C(c2ccc(N)cc2)c2ccc(N)cc2)C=CC1=N	·	·	·	2.7µM*	3µM*
COc1ccc(-n2cc(-c3ccccc3)c3c(=O)[nH]cnc32)cc1	-3%	-82*	-13%	15%	-9%
O=C(Nc1cc(Cl)cc(Cl)c1)c1ccc(F)c(S(=O)(=O)N2CCCCCC2)c1	·	·	·	5.2µM*	10µM*
C#CCOCCOCCOCCNc1nc(N2CCN(C(=O)Cn3cc(CCCCN)nn3)CC2)nc(N2CCN(C(=O)[C@H]([C@@H](C)CC)n3cc(CCCN=C(N)N)nn3)CC2)n1	8%	-13	13%	-9%	3%
COc1ccc(NC(=O)CN(C)C(=O)c2cccc(S(=O)(=O)N3CCN(c4ccc(F)cc4)CC3)c2)cc1	-1%	?	-12%	13µM*	?
O=C(c1ccc2c(Cl)c3c(nc2c1)CCCC3)N1CCN(c2ccc(Cl)cc2)CC1	·	·	·	-19%	?
COc1ccc2c(c1OC)C(Cc1ccccc1)N1CCc3cc4c(cc3C1C2)OCO4 (stereo not given)	·	·	·	6µM*	12µM*
O=C(c1cc2ccccn2n1)N1CCN(c2cccc(C(F)(F)F)c2)CC1	-11%[9.24 µM]	?	-2%	-29%	?
Cn1c(=O)cc(SCC(=O)NCCC2=CCCCC2)c2ccc(Cl)cc21	-4%	-2	0%	-28%	-21%
COc1cc(-c2nnc(COc3ccc4ccccc4c3)o2)cc(OC)c1OC	-16%	-19	-3%	?	26µM*
CCCCN(CC)Cc1ccc(CNC(=O)Nc2ccc(F)cc2)o1	10µM*	0	?	4.5µM*	5.6µM*
O=C(CC1Sc2ccccc2NC1=O)NNc1ccc(F)cc1 (stereo not given)	?	-5	7.3µM*	-16%	-8%
O=C(CSc1nnc(-c2ccc(F)cc2)c2ccccc12)Nc1ccccc1	-10%	-61*	-19%	?	?
CCC(C)NS(=O)(=O)c1ccc(NC(=O)C2CCN(C(=O)c3ccco3)CC2)cc1 (stereo not given)	4%	0	-12%	?	?
